Rows were chosen to be rich in hits. Some 0.4% of all compounds tested hit in one or more screens of this group.
TRPML1 blocker – qHTS for Inhibitors of the Human Mucolipin Transient Receptor Potential 1 (TRPML1); Mucolipin-1 (Homo sapiens), Q9GZU1; TRPML1-inducible cells, Ca2+ dye fluorescence, FDSS; stronger effect = lower value; inhibition of EC80 agonist-evoked calcium signal; activity change, negative = inhibition, % (no concentration beside the values); 0.02% of 390,000 active; AID 624415, 2012; in the data active means activity change below about -50%; inconclusive means between about -30% and that limit;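 further: stimulus is agonist 54-4 at its EC80 concentration; on the % scale 0 is the no-effect control and ±100 the full control effect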
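TRPML1-DL cells, Tet-induced overnight (~16 h, 37 °C) at 1,500 cells/well, were loaded with Ca8 no-wash dye plus quencher for 45-90 min at room temperature. Compounds were pinned during FDSS kinetic reading; agonist 54-4 at EC80 (4 uM final) then added.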
EPAC2 agonist – qHTS for Agonist of cAMP-regulated guanine nucleotide exchange factor 4 (EPAC2): primary screen | Rap guanine nucleotide exchange factor 4 (Homo sapiens), Q8WZA2 | EPAC2 activation, biochemical qHTS; response scale: 100% = 6.5 mM cAMP response | Potency, µM (top dose mostly 154 µM), for the others: top-dose activation, hits mostly activators | 0.079% of 360,000 active; further: potency means the concentration at half of the fitted maximal effect; nearly all actives have a fitted effect of over 50% in size
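Setup: EPAC2 100 nM, labeled Rap1B complex 250 nM, free GDP 50 uM. Compound titrations pinned in, brief spin, 5 min room temperature incubation. Kinetic fluorescence read over 30 min, normalized to 6.5 mM cAMP.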
EPAC1 antag – qHTS for Antagonist of cAMP-regulated guanine nucleotide exchange factor 3 (EPAC1): primary screen. 0.14% of 360,000 active. EPAC1 GEF assay, Rap1b-BODIPY-GDP exchange fluorescence. Potency, µM (doses to about 115 µM), inactives show at the top dose activity change, negative = inhibition, actives largely listed as inhibitors. Rap guanine nucleotide exchange factor 3 (Homo sapiens), O95398;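 further: potency means the concentration at half of the fitted maximal effect; plate controls were vehicle for no effect and positive control for full effect; nearly all actives have a fitted effect of over 50% in size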
Target sequence (O95398 whole entry, looked up): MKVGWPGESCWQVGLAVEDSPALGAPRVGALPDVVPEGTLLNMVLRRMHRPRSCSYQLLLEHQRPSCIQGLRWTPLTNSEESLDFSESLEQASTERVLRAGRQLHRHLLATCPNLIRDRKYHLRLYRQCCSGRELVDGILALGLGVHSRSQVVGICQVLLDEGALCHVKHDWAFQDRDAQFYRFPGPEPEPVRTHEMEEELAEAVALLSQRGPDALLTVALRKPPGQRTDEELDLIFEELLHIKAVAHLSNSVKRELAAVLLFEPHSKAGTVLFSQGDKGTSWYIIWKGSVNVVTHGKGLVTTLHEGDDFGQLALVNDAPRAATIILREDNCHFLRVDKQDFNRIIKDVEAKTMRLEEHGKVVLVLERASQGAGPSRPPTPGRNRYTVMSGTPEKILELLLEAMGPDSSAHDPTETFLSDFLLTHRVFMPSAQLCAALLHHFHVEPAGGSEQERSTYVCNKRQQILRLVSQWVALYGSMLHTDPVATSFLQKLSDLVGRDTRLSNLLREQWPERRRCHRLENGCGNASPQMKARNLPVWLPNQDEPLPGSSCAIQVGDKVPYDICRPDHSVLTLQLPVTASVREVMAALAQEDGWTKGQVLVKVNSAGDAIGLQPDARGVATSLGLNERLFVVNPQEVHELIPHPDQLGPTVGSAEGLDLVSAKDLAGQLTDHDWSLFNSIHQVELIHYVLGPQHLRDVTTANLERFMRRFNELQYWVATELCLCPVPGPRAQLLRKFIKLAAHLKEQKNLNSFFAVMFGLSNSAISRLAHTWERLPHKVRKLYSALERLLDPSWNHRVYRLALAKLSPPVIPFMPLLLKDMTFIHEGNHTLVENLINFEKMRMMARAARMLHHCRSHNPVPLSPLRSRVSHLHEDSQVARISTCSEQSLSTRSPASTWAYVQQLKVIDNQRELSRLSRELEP
TRPML1 agonist – qHTS for Agonists of the Human Mucolipin Transient Receptor Potential 1 (TRPML1). Mucolipin-1 (Homo sapiens), Q9GZU1. TRPML1-expressing cells, Ca2+ dye fluorescence, FDSS. activation, % (concentration not given with the values). AID 624414, 2012. 0.12% of 410,000 active; in the data active means activation above about 50%; inconclusive means mostly about 30% to 49%; further: 0% is about no effect
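Calcium fluorescence on an FDSS kinetic reader gave the read-out. Tet-induced TRPML1-DL cells were plated overnight, dye-loaded (Ca8 with quencher, 45-90 min, room temperature, dark), then read 110 s after compound addition, and again 110 s after 4uM final 54-4 (EC80).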
EPAC2 antag – qHTS for Antagonist of cAMP-regulated guanine nucleotide exchange factor 2 (EPAC2): primary screen; Rap guanine nucleotide exchange factor 4 (Homo sapiens), Q8WZA2; EPAC2 GEF exchange of Rap1B-BODIPY-GDP, fluorescence; Potency, µM (series often up to 114 µM), for inactives: at the top dose activity, negative = inhibition, most hits filed as inhibitors; 0.18% of 360,000 active; AID 720708, 2013; further: potency means the concentration at half of the fitted maximal effect; on the % scale 0 is the no-effect control and ±100 the full control effect; nearly all actives have a fitted effect of over 45% in size
EPAC1 ag – qHTS for Agonist of cAMP-regulated guanine nucleotide exchange factor 3 (EPAC1): primary screen; Rap guanine nucleotide exchange factor 3 (Homo sapiens), O95398; EPAC1 agonist qHTS, biochemical assay; response scale: 100% = response to 6.5 mM cAMP; Potency, µM (titrated, usually from 154 µM), inactives show top-dose activation, actives largely listed as activators; 0.073% of 360,000 active; further: potency means the concentration at half of the fitted maximal effect; nearly all actives have a fitted effect of over 60% in size
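Nucleotide exchange assay: 100 nM EPAC1 with 250 nM Rap1B loaded with BODIPY-GDP and 50 uM GDP, room temperature. Fluorescence (480/540 nm) read every 5 min for 30 min; signal change normalized to 6.5 mM cAMP as full agonist.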
Numbers without * were called inactive; [ ] = another dose, or the depositor's remark. Unless noted, the call rests on the fitted dose curve; in most records, active means well fitted curve in the direction sought with a large enough effect; inconclusive means small, poorly fitted or top-dose-only effect, or another doubt; inactive means no such curve, though single readings can be large; an effect the other way counts as inactive or inconclusive.

How did O=C(Nc1ccc(Oc2ccc(Cl)cc2)c(Cl)c1)c1cc(I)cc(I)c1O do in these assays?
TRPML1 blocker: -10.7; EPAC2 agonist: 4.2%; EPAC1 antag: 39.8µM*; TRPML1 agonist: -0.3; EPAC2 antag: inconclusive; EPAC1 ag: -13.7%

What do the screens show for `COc1ccc(OC)c(/C=N/OC(=O)Nc2ccc(Cl)cc2)c1`?
TRPML1 blocker: 9.5; EPAC2 agonist: 17.9%; EPAC1 antag: -16.2%; TRPML1 agonist: 2.0; EPAC2 antag: 6.3%; EPAC1 ag: 5.8%

What do the screens show for `COc1cc(/C=C/c2nc3ccccc3c(=O)n2-c2ccccc2O)ccc1O`?
TRPML1 blocker: -23.8; EPAC2 agonist: 1.8%; EPAC1 antag: inconclusive; TRPML1 agonist: 6.8; EPAC2 antag: -25.6%; EPAC1 ag: 8.8%

How did Cc1cc(C=C2C(=O)NC(=S)NC2=O)c(C)n1-c1ccc2c(c1)OCO2 do in these assays?
TRPML1 blocker: -21.0; EPAC2 agonist: -0.7%; EPAC1 antag: 56.2µM*; TRPML1 agonist: -0.1; EPAC2 antag: -5.3%; EPAC1 ag: -5.8%

How did Cc1ccc(N2C(=O)NC(=O)/C(=C\c3cccn3C(C)(C)C)C2=O)cc1 do in these assays?
TRPML1 blocker: 22.6; EPAC2 agonist: -15.6%; EPAC1 antag: -10.7%; TRPML1 agonist: 0.8; EPAC2 antag: 7.4%[57.1 µM]; EPAC1 ag: -11.9%

Results for CCN(CC)c1ccc(N=Cc2c(O)n(CCC3=CCCCC3)c(=O)[nH]c2=O)cc1 ?
TRPML1 blocker: 10.1; EPAC2 agonist: inconclusive; EPAC1 antag: 6.8%; TRPML1 agonist: 2.7; EPAC2 antag: 56.2µM*; EPAC1 ag: 5.3%

What do the screens show for `C=CCn1c(-c2ccc([N+](=O)[O-])cc2)n[nH]c1=S`?
TRPML1 blocker: -7.9; EPAC2 agonist: 0.9%; EPAC1 antag: inconclusive; TRPML1 agonist: 0.4; EPAC2 antag: -10.8%; EPAC1 ag: 3.1%

Results for Cc1cccc(N=Cc2c(O)n(-c3ccccc3C)c(=O)[nH]c2=O)c1 ?
TRPML1 blocker: 13.8; EPAC2 agonist: -1.9%; EPAC1 antag: 2.5%; TRPML1 agonist: 0.0; EPAC2 antag: 2.1%; EPAC1 ag: -0.7%

How did C[C@H]1CCCC=CC2C[C@H](O)C[C@@H]2[C@H](O)C=CC(=O)O1 (stereo not given in full) do in these assays?
TRPML1 agonist: -0.2

Results for Oc1ccc(Cl)c(Cl)c1 ?
TRPML1 blocker: 8.4; EPAC2 agonist: 3.0%; EPAC1 antag: -9.7%; TRPML1 agonist: -0.9; EPAC2 antag: -9.0%; EPAC1 ag: -14.1%

How did C=Cn1c(P(=S)(N2CCOCC2)N2CCOCC2)cc2c1CCCC2 do in these assays?
TRPML1 blocker: -4.2; EPAC2 agonist: 2.6%; EPAC1 antag: -1.6%; TRPML1 agonist: 68.0*; EPAC2 antag: -9.1%; EPAC1 ag: 9.1%

What do the screens show for `CN(N=Cc1ccc([N+](=O)[O-])cc1)c1ccccn1`?
TRPML1 blocker: 10.9; EPAC2 agonist: -189.7%; EPAC1 antag: 4.8%; TRPML1 agonist: 2.3; EPAC2 antag: 133.0%; EPAC1 ag: -12.7%

What do the screens show for `Cc1cc(C=C2C(=O)NC(=O)NC2=O)c(C)n1-c1ccc2c(c1)OCO2`?
TRPML1 blocker: -7.3; EPAC2 agonist: -7.6%; EPAC1 antag: -6.8%; TRPML1 agonist: 1.4; EPAC2 antag: 10.7%; EPAC1 ag: -49.4%

Results for Cc1cccc(-n2c(O)c(/C=C/C=Nc3ccccc3)c(=O)[nH]c2=O)c1 ?
TRPML1 blocker: 33.1; EPAC2 agonist: -21.6%; EPAC1 antag: 6.4%; TRPML1 agonist: 16.3; EPAC2 antag: 9.1%; EPAC1 ag: 100µM*

What do the screens show for `CCN(CCNc1ccc([N+](=O)[O-])c2cccnc12)S(=O)(=O)c1ccccc1`?
TRPML1 blocker: 51.5; EPAC2 agonist: -22.5%; EPAC1 antag: 15.5%; TRPML1 agonist: 5.0; EPAC2 antag: 11.7%; EPAC1 ag: 2.9%

How did CNS(=O)(=O)c1ccc(N=Cc2c(O)n(-c3cccc(C)c3)c(=O)[nH]c2=O)cc1 do in these assays?
TRPML1 blocker: -3.9; EPAC2 agonist: 26.0%; EPAC1 antag: 9.5%; TRPML1 agonist: -0.3; EPAC2 antag: -4.5%; EPAC1 ag: 11.8%

What do the screens show for `CCn1c(SCC(=O)Nc2nncs2)nnc1-c1ccco1`?
TRPML1 blocker: 25.7; EPAC2 agonist: 2.1%; EPAC1 antag: 35.0%; TRPML1 agonist: 3.5; EPAC2 antag: 12.8%; EPAC1 ag: -2.3%

What do the screens show for `CCC(C)c1ccc(N2C(=O)NC(=O)/C(=C/c3cccn3CCOc3ccc(C)cc3)C2=O)cc1` (stereo not given)?
TRPML1 blocker: -9.0; EPAC2 agonist: -30.6%; EPAC1 antag: 44.7µM*; TRPML1 agonist: 1.2; EPAC2 antag: -2.2%; EPAC1 ag: -22.9%

What do the screens show for `COC1=C(C)C(=O)c2c(c(COC(N)=O)c3n2C[C@@H]2[C@@H]3N2C)C1=O` (stereo not given in full)?
TRPML1 agonist: -0.4

How did Cc1ccccc1-n1c(O)c(/C=C/C=Nc2ccccc2)c(=O)[nH]c1=O do in these assays?
TRPML1 blocker: 3.4; EPAC2 agonist: inconclusive; EPAC1 antag: 64.2%; TRPML1 agonist: 8.5; EPAC2 antag: 88.5%; EPAC1 ag: 89.1µM*

What do the screens show for `Cc1c(NS(=O)(=O)c2ccccc2)ccc([N+](=O)[O-])c1Cl`?
TRPML1 blocker: 12.9; EPAC2 agonist: -1.0%; EPAC1 antag: -28.8%; TRPML1 agonist: 0.9; EPAC2 antag: 39.8µM*; EPAC1 ag: -5.6%

What do the screens show for `COc1cc(/C=C/c2nc3ccccc3c(=O)n2-c2cccc(O)c2)ccc1O`?
TRPML1 blocker: -12.3; EPAC2 agonist: -0.5%; EPAC1 antag: 50.1µM*; TRPML1 agonist: 1.1; EPAC2 antag: -2.3%; EPAC1 ag: 5.2%

Results for Clc1cc(Cl)c(-c2cc(Cl)c(Cl)cc2Cl)cc1Cl ?
TRPML1 blocker: 12.9; EPAC2 agonist: 8.7%; EPAC1 antag: -22.6%; TRPML1 agonist: 0.6; EPAC2 antag: 3.98µM*; EPAC1 ag: 1.2%

Screening data deposited in PubChem by National Center for Advancing Translational Sciences (NCATS).
